# CYP2C9 act = CYP2C9 (human) activation. activation factor at 5 µM. AID 1024. recombinant CYP2C9, luciferin-H conversion, luminescence; hits give high values; factor 1 = untreated enzyme, 0 = blocked. actives 1.4% (n = 96,000);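 active = activation factor of 2 or more for CYP2C9 at a 5 µM dose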;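 also: 0 = sulfaphenazole-blocked wells and 1 = vehicle-only wells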
# CYP2C19 inh = blocks human cytochrome P450 2C19. CYP2C19 Supersomes, luciferin-H EGE luminescence, 30 min. inhibition, % at 5 µM. AID 778. actives 21% (n = 96,000). P33261;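 active = CYP2C19 inhibition above a set limit at 5 µM in the primary screen, cut at about 50% in these data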;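 also: plate controls were negative control wells for no effect and 2.5 mM tranylcypromine positive control for full effect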
# CYP2C19 activ = activators of human cytochrome P450 2C19; 96,000 tested, under 10 active; AID 1025; activation factor at 5 µM; recombinant CYP2C19, luciferin-H EGE luminescence; hits give high values; 0 = fully inhibited enzyme, 1 = untreated enzyme;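 active = activation factor of at least 2 at 5 µM in the primary screen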;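 also: 0 = wells with 2.5 mM tranylcypromine and 1 = vehicle-only wells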
# CYP2C9 inhib = human CYP2C9 inhibition; CYP2C9 Supersomes, luciferin-H conversion, luminescence; inhibition, % at 5 µM; actives 20% (n = 96,000); AID 777;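 active = blocking of liver enzyme CYP2C9 beyond about 50% at 5 µM, limit read from the data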
# Cav3 T inh = human Cav3.2 channel inhibition, primary screen | actives 4% (n = 100,000) | Cav3.2-expressing cells, Fluo-4 calcium fluorescence FDSS; hits give low values | O95180 | B-score at 10 µM;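 active = single-dose well whose peak fluorescence ratio is a statistical outlier from its plate by either plate-standardised score or position-corrected B-score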
# Active calls of the source: *; nt = no result given. An excerpt weighted towards active compounds, which were near 27% of everything screened.
SMILES,CYP2C9 act,CYP2C19 inh,CYP2C19 activ,CYP2C9 inhib,Cav3 T inh
Cc1cccc(OCc2nnc(SCC(=O)c3cccs3)n2C)c1C,0.5,77.6*,0.2,52.9*,-0.828
Cc1cc(C)n2c(Nc3ccc4c(c3)OCCO4)c(-c3ccccc3)nc2n1,0.2,35.9,0.6,75.7*,-0.517
O=C(Nc1ccccc1)N1CCN(c2ccc(F)cc2)CC1,nt,nt,nt,nt,0.73
C=CCOC(=O)C1=C(C)NC(=O)NC1c1cn(-c2ccccc2)nc1-c1cccs1 (stereo not drawn),0.2,68.2*,0.3,78.6*,-2.83
CC(=O)Nc1sc(C)c(C)c1C(=O)OC1CCOC1=O (stereo not drawn),0.2,55.3*,0.4,77.2*,nt
CCN(CC)S(=O)(=O)c1ccc(NC(=O)C(C)N(c2ccccc2)S(C)(=O)=O)cc1 (stereo not drawn),nt,nt,nt,nt,-2.17
COc1ccc2[nH]c(=O)c(CN(Cc3ccc(C)cc3)Cc3nnnn3CC3CCCO3)cc2c1 (stereo not drawn),0.2,60.5*,0.4,84.3*,-4.05
CC(C)[C@H](NC(=O)OC(C)(C)C)c1nnc(SCC(=O)Nc2ccc(Br)cc2)o1,0.3,48.9,0.5,69.8*,-6.72*
Cc1nc(SC2C=CS(=O)(=O)C2)n[nH]1 (stereo not drawn),1,0.6,1,1.2,-0.00413
CCCCCCn1c(N2CCN(c3cccc(Cl)c3)CC2)nc2c1c(=O)[nH]c(=O)n2C,1,-9.3,1.1,1.6,-1.88
CCOc1ccccc1OCc1nn2c(COc3ccccc3)nnc2s1,1.2,31.3,0.7,-19.7,-0.665
O=C(NC(=Nc1ccccc1)N1CCOCC1)Nc1ccccc1,0.4,54.7*,0.5,56.4*,0.905
COc1ccc(Cn2c(CCCO)nc3ccccc32)cc1OC,0.4,90.8*,0.1,59.1*,0.948
COc1ccc(/C=N/n2c(SC)nnc2-c2ccccc2)c(OC)c1OC,0.3,78.8*,0.2,67.4*,0.51
CCOC(=O)c1cc2sccc2n1Cc1ccccc1,1,4.9,1,-1.9,-1.22
CCOC(=O)N1CCN(C(=O)COc2ccc(S(=O)(=O)NC(C)C)cc2)CC1,0.8,-10.0,1.1,17.8,0.858
CCOC(=O)c1c(C)[nH]c(C(=O)CSc2nnc(-c3ccncc3)n2CC)c1C,0.2,93.9*,0.1,83.8*,-1.15
COc1ccc(C2CC(=O)N3CN(c4ccc(C)c(Cl)c4)CSC3=C2C#N)cc1OC (stereo not drawn),0,20.6,0.8,95.8*,0.556
Cc1ccsc1C(=O)OC1CCOC1=O (stereo not drawn),2.3*,-7.4,1.1,-127.2,1.34
Cc1ccc(-c2nnc(N3CCCCC3)c3ccccc23)cc1S(=O)(=O)N1CCN(C)CC1,0.4,14.6,0.9,57.5*,-2.15
COCCCN1C(=O)c2ccc(C(=O)Nc3ccccc3OC)cc2C1=O,2*,34.8,0.7,-99.7,0.833
CC1(c2ccc(Cl)cc2)NC(=O)N(CC(=O)NC(=O)NCc2ccco2)C1=O (stereo not drawn),0.3,66.2*,0.3,66.7*,-1.41
CCN(CC(N)=O)S(=O)(=O)c1ccc(Br)cc1,1.1,16.7,0.8,-10.5,0.48
Cc1cc(C(=O)OCC(=O)Nc2ccc(F)cc2)c(C)o1,1.1,60.9*,0.4,-10.5,0.136
CC1=[N+]([O-])C(C)(C)C(C)N(O)C1=O (stereo not drawn),1.1,-16.1,1.2,-11.7,0.0469
SMILES,CYP2C9 act,CYP2C19 inh,CYP2C19 activ,CYP2C9 inhib,Cav3 T inh
COc1ccc(OC/C(O)=C(\C#N)c2nc3ccccc3[nH]2)cc1,1.1,-14.4,1.1,-12.0,nt
COc1ccccc1C1N(c2cc(Cl)ccc2OC)C(=O)C2CCCN21 (stereo not drawn),1.6,31.9,0.7,-58.8,0.186
COC(=O)CSc1nnc(-c2ccncc2)n1N,0.9,25.2,0.7,6.8,-1.04
COc1ccc(OC)c(NC(=O)C(CCS(C)(=O)=O)NC(C)=O)c1 (stereo not drawn),1.2,-16.5,1.2,-17.1,-0.0526
CCCCCCSc1nnc(-c2cnn(-c3ccccc3)c2-n2cccc2)n1C,0.4,47.2,0.5,61.0*,-8.94*
Cc1cc(C(C)c2ccccc2)c(O)c(CN2CCOCC2)c1C (stereo not drawn),0.8,21.8,0.8,23.7,-4.55
COc1ccc(-c2nnc(SCC(=O)c3cc(C)n(Cc4cccs4)c3C)o2)cc1,0.2,80.2*,0.2,77.8*,-0.206
COc1ccccc1NC(=O)Cn1cnc2c(cnn2-c2ccc(C)c(C)c2)c1=O,0.9,1.9,1,13.7,nt
CCN(CCNC(=O)CC1Oc2ccccc2NC1=O)c1ccccc1 (stereo not drawn),1.6,61.0*,0.4,-61.6,-1.59
CCOC(=O)Cc1csc(NC(=O)COc2ccc(N(C)S(=O)(=O)c3cccs3)cc2)n1,0.1,96.0*,0,94.9*,-4.67*
CCOC(=O)C(C)Oc1ccc(=O)n(-c2ccccc2)n1 (stereo not drawn),1,33.3,0.7,2.1,0.935
c1ccc2c(c1)NC(c1ccncc1)n1c-2nc2ccccc21 (stereo not drawn),nt,nt,nt,nt,0.239
Cc1nc(NC(=O)c2ccccc2)sc1-c1csc(NCCc2ccccc2)n1,0.2,48.1,0.5,77.7*,-0.218
CCOC(=O)C(C)(C)Sc1nc2c(cnn2-c2ccc(Cl)cc2)c(=O)[nH]1,0.2,46.4,0.5,75.8*,-0.668
CCOC(=O)Cn1nnc2c(sc3nc4c(c(-c5ccccc5)c32)CCC4)c1=O,1,-13.8,1.1,-1.0,-0.131
Cc1cc(Cl)cc(C)c1OCCCCn1ccnc1,0,100.4*,0,96.4*,-0.519
Cc1cc(C)cc(SCc2noc(C(=O)NCC3CC3)c2C(=O)NCC2CC2)c1,nt,nt,nt,nt,-1.37
CC(C)c1nnc(NC(=O)CCC(=O)Nc2ccc(F)cc2)s1,1,-12.4,1.1,-2.4,-0.0989
CCOC(=O)C1=C(N)OC2=C(C(=O)CC(C)(C)C2)C1C1CCCCC1 (stereo not drawn),0.4,24.0,0.8,56.1*,-9.01*
CCCCc1cc(=O)oc2cc(OCC(=O)N(CC)CC)c(Cl)cc12,0.8,-9.5,1.1,17.3,-3.06*
Cc1ccc(C(=O)CSc2nnc(CNc3ccc(C)cc3C)n2Cc2ccco2)cc1,0.3,75.1*,0.2,73.1*,-9.75*
COc1ccccc1N1CCN(Cc2nc(N)nc(Nc3ccc(C)c(Cl)c3)n2)CC1,0.9,9.4,0.9,9.1,-5.69*
COc1cc(NC(=O)c2cccs2)cc(OC)c1,0.8,22.8,0.8,21.2,1.25
CCOC(=O)N1CCN(S(=O)(=O)c2ccc(C(=O)Nc3nc4ccc(F)cc4s3)cc2)CC1,0.4,21.8,0.8,64.5*,nt
CCN(CC)CCN1C(=O)c2ccccc2NC1c1cccc(F)c1 (stereo not drawn),1.2,0.4,1,-15.4,0.97
Cc1ccc(OCCn2cc(C(=S)N3CCCC3)c3ccccc32)cc1C,0.4,67.1*,0.3,63.2*,-3.59
N#C/C(=C(/O)COC(=O)CCc1ccc(S(=O)(=O)N2CCOCC2)cc1)c1nc2ccccc2[nH]1,0.8,9.1,0.9,18.6,0.568
Cc1nc(SCc2nc3ccccc3[nH]2)c2oc3ccccc3c2n1,0.1,31.9,0.7,91.1*,-1.85
Nn1c(SCC(=O)NC2CCCCC2)nnc1-c1ccccc1,1.1,30.8,0.7,-9.7,-0.253
